In article PMC7862700, “An all-to-all approach to the identification of sequence-specific readers for epigenetic DNA modifications on cytosine”:

Columns and labels:
Assay in all cases: DAPPL (digital affinity profiling via proximity ligation, sequencing); 10 mM Tris-HCl pH 7.5, 50 mM NaCl, 1 mM DTT, 4% glycerol, room temperature, 30 min; GST-TFs on glutathione beads, 16-mer random dsDNA library, 0.1% formaldehyde crosslink after washing; high values mean tight binding
FLI1 = molecular target: T1, FLI1 (Homo sapiens, UniProt Q01543 1-452); settings: protein: recombinant; tags: N-terminal GST; dsDNA, one strand shown
T1 sequence: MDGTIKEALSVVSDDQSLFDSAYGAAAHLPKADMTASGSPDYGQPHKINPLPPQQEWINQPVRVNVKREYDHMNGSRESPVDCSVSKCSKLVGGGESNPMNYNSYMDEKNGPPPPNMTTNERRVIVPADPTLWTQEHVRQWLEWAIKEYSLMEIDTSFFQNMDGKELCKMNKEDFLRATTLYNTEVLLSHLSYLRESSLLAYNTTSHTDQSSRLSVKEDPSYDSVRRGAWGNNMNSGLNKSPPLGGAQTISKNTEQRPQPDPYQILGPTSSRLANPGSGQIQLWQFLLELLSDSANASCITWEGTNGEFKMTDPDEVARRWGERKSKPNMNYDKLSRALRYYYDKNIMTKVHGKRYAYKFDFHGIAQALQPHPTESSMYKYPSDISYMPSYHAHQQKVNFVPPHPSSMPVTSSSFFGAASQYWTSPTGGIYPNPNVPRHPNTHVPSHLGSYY
In short: (§1)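 Binding signal is each hexamer's read frequency for a factor divided by its frequency in the tag-only sample. The factors were GST-fused human transcription factors from yeast, captured on glutathione beads, DNA-barcoded and pooled with that sample. Pools were incubated with 200 nmole of a random double-stranded 16-mer DNA library in Tris/NaCl/DTT/glycerol buffer at room temperature for 30 min, then washed, crosslinked with 0.1% formaldehyde, proximity-ligated with BsaI/T4 ligase (1 h, 37 °C), PCR-amplified and sequenced on an Illumina NextSeq500.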

ELK1 = molecular target: T2, ELK1 (Homo sapiens, UniProt P19419 1-428); settings: protein: recombinant; tags: N-terminal GST; dsDNA, one strand shown
T2 sequence: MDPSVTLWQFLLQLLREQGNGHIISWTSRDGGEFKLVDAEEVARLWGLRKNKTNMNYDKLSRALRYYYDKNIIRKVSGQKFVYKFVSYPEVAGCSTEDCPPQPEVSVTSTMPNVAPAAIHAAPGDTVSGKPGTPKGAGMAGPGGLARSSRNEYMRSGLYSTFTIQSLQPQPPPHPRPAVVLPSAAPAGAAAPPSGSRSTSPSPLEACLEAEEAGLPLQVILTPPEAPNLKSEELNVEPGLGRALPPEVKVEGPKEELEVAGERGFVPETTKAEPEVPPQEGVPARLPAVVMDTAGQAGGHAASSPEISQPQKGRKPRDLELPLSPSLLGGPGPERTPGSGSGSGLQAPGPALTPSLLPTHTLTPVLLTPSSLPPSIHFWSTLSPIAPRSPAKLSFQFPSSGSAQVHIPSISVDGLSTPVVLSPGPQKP
In short: as §1

GABPA = molecular target: T3, GABPA (Homo sapiens, UniProt Q06546 1-454); settings: protein: recombinant; tags: N-terminal GST; dsDNA, one strand shown
T3 sequence: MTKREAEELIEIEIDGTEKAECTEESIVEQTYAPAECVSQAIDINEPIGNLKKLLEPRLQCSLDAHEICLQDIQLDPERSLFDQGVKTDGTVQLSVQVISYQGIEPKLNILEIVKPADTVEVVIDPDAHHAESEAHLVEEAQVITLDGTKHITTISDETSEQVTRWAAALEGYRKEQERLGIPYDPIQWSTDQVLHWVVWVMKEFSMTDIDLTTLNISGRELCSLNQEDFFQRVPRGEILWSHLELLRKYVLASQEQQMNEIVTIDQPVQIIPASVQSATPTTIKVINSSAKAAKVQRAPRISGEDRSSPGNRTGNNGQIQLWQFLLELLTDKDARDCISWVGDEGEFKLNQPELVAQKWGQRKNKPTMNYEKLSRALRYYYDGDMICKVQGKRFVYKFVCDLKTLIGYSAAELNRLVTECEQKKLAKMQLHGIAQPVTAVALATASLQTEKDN
In short: as §1

ERG = molecular target: T4, ERG (Homo sapiens, UniProt P11308 1-479); settings: protein: recombinant; tags: N-terminal GST; dsDNA, one strand shown
T4 sequence: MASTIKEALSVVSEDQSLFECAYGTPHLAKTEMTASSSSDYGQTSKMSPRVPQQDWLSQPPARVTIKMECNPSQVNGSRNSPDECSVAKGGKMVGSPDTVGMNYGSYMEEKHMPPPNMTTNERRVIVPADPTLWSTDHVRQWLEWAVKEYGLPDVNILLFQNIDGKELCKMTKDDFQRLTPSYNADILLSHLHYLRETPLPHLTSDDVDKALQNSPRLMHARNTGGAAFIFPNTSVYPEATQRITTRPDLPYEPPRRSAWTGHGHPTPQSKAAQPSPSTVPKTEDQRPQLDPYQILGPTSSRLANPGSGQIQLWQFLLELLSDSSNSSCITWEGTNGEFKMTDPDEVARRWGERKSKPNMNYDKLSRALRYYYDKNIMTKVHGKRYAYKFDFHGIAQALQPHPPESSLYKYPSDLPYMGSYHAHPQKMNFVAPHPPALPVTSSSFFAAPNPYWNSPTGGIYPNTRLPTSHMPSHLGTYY
In short: as §1

ELF1 = ELF1 (Homo sapiens, UniProt P32519 1-619); settings: protein: recombinant; tags: N-terminal GST; dsDNA, one strand shown
In short: as §1

EHF = molecular target: T5, EHF (Homo sapiens, UniProt Q9NZC4 1-300); settings: protein: recombinant; tags: N-terminal GST; dsDNA, one strand shown
T5 sequence: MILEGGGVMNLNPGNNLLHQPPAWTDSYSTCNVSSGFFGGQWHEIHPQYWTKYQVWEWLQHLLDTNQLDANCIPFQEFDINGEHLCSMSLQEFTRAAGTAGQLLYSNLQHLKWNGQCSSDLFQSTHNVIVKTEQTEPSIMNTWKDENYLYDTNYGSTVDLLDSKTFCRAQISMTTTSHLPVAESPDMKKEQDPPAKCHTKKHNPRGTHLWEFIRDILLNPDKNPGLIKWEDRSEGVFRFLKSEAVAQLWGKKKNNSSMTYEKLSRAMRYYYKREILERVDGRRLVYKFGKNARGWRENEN
In short: as §1

SPI1 = SPI1 (Homo sapiens, UniProt P17947 1-270); settings: protein: recombinant; tags: N-terminal GST; dsDNA, one strand shown
In short: as §1

SPIB = SPIB (Homo sapiens, UniProt Q01892 1-262); settings: protein: recombinant; tags: N-terminal GST; dsDNA, one strand shown
In short: as §1

ELK3 = molecular target: T6, ELK3 (Homo sapiens, UniProt P41970 1-407); settings: protein: recombinant; tags: N-terminal GST; dsDNA, one strand shown
T6 sequence: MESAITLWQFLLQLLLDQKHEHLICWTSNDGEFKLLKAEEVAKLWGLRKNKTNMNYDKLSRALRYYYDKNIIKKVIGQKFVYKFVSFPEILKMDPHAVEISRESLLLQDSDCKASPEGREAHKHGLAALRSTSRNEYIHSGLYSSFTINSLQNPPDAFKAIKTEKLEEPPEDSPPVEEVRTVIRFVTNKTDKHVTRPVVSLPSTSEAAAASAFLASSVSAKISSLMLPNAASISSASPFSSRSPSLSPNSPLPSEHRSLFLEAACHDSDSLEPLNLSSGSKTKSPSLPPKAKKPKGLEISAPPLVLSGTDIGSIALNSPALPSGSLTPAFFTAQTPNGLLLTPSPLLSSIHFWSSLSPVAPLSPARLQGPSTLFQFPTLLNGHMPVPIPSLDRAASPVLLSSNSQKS
In short: as §1

FEV = molecular target: T7, FEV (Homo sapiens, UniProt Q99581 1-238); settings: protein: recombinant; tags: N-terminal GST; dsDNA, one strand shown
T7 sequence: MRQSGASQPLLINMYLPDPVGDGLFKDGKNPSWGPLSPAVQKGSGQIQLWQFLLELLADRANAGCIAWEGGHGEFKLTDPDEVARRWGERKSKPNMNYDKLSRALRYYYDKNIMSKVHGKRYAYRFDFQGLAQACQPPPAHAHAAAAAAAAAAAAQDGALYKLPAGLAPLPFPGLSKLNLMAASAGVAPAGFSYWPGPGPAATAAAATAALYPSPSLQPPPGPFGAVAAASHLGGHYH
In short: as §1

ETV5 = ETV5 (Homo sapiens, UniProt P41161 1-510); settings: protein: recombinant; tags: N-terminal GST; dsDNA, one strand shown
In short: as §1

HSF1 = HSF1 (Homo sapiens, UniProt Q00613 1-529); settings: protein: recombinant; tags: N-terminal GST; chain copies: 3; dsDNA, one strand shown
In short: as §1

SPIC = molecular target: T8, SPIC (Homo sapiens, UniProt Q8N5J4 1-248); settings: protein: recombinant; tags: N-terminal GST; dsDNA, one strand shown
T8 sequence: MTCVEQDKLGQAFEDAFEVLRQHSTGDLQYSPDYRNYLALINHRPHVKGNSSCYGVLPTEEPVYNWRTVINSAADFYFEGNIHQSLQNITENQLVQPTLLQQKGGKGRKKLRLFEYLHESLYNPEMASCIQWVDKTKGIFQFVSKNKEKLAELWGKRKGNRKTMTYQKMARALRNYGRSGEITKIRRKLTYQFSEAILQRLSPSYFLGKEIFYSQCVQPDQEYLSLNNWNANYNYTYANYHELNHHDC
In short: as §1

ELF4 = ELF4 (Homo sapiens, UniProt Q99607 1-663); settings: protein: recombinant; tags: N-terminal GST; dsDNA, one strand shown
In short: as §1

ELK4 = molecular target: T9, ELK4 (Homo sapiens, UniProt P28324-2 1-405); settings: protein: recombinant; tags: N-terminal GST; dsDNA, one strand shown
T9 sequence: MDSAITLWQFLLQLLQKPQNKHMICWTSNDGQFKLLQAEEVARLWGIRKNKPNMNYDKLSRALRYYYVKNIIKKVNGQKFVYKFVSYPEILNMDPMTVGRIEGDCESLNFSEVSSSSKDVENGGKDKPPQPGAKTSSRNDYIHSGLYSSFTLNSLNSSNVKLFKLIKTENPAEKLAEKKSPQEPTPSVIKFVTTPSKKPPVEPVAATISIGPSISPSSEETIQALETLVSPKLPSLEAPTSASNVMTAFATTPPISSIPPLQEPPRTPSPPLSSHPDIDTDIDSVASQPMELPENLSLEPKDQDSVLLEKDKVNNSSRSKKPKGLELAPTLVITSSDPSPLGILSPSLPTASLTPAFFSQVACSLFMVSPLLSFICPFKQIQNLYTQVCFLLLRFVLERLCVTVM
In short: as §1

ETV2 = molecular target: T10, ETV2 (Homo sapiens, UniProt O00321 1-342); settings: protein: recombinant; tags: N-terminal GST; dsDNA, one strand shown
T10 sequence: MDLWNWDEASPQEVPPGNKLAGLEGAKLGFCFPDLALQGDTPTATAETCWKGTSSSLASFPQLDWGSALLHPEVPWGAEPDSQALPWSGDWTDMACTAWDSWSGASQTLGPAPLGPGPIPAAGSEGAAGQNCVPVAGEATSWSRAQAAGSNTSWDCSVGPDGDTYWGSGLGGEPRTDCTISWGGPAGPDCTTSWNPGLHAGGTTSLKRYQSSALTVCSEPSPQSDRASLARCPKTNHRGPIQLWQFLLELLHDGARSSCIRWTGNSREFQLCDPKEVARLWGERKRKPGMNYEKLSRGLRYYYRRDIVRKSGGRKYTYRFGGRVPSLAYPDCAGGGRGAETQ
In short: as §1

ELF3 = molecular target: T11, ELF3 (Homo sapiens, UniProt P78545 1-371); settings: protein: recombinant; tags: N-terminal GST; dsDNA, one strand shown
T11 sequence: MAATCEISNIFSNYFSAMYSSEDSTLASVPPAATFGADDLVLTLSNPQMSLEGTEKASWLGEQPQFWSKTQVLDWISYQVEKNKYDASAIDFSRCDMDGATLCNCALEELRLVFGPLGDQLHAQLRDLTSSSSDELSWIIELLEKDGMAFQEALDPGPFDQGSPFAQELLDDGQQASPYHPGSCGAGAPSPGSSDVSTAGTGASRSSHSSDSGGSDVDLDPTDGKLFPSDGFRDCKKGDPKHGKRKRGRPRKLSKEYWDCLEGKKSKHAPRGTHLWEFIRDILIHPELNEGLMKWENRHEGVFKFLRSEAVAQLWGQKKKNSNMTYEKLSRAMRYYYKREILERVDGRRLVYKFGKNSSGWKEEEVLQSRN
In short: as §1

CRX = CRX (Homo sapiens, UniProt O43186 1-299); settings: protein: recombinant; tags: N-terminal GST; dsDNA, one strand shown
In short: as §1

ETV1 = ETV1 (Homo sapiens, UniProt P50549 1-477); settings: protein: recombinant; tags: N-terminal GST; dsDNA, one strand shown
In short: as §1

Chain of CRX (O43186 whole entry): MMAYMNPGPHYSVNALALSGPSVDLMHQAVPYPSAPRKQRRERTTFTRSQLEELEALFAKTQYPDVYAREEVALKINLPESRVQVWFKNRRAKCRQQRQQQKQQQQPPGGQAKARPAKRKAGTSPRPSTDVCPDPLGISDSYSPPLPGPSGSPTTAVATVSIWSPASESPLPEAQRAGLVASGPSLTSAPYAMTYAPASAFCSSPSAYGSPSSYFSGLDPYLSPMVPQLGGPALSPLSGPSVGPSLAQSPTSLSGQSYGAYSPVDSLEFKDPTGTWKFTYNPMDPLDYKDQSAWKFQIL
Chain of ETV1 (P50549 whole entry): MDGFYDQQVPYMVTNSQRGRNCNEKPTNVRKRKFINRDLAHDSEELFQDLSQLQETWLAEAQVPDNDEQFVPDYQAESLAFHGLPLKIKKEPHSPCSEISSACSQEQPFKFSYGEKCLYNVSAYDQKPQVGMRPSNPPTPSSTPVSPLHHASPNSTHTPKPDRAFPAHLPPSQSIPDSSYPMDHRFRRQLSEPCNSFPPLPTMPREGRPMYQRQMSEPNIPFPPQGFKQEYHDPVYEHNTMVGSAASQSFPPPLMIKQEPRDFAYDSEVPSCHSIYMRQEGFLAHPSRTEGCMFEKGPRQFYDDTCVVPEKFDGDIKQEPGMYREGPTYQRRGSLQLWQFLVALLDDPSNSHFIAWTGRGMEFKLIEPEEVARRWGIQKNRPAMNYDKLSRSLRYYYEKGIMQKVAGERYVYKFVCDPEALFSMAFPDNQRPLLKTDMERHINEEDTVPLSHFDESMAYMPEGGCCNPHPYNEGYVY
Chain of ELF4 (Q99607 whole entry): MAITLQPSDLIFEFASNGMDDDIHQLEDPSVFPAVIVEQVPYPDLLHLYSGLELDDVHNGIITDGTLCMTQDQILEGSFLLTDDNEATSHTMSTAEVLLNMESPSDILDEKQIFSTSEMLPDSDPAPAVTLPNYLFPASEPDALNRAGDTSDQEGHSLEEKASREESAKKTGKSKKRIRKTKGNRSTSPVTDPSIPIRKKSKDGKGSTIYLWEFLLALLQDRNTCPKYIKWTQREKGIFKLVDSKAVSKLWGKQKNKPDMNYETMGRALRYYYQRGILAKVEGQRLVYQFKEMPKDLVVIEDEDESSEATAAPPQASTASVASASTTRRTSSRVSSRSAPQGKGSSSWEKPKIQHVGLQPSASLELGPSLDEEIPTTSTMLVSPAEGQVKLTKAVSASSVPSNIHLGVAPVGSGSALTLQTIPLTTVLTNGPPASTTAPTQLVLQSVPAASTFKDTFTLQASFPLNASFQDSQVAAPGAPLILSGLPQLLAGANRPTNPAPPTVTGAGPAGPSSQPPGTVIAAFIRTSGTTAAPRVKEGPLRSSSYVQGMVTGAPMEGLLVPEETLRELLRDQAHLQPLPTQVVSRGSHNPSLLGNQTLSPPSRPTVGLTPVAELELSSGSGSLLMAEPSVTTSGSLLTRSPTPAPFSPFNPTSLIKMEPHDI
Chain of SPIB (Q01892 whole entry): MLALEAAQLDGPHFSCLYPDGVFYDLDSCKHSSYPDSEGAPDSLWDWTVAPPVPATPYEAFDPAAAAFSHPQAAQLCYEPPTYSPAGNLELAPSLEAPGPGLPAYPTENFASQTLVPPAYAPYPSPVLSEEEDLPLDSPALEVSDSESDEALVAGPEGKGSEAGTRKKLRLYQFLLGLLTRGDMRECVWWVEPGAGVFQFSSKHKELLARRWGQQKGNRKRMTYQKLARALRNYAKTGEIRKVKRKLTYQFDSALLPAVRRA
Chain of ELF1 (P32519 whole entry): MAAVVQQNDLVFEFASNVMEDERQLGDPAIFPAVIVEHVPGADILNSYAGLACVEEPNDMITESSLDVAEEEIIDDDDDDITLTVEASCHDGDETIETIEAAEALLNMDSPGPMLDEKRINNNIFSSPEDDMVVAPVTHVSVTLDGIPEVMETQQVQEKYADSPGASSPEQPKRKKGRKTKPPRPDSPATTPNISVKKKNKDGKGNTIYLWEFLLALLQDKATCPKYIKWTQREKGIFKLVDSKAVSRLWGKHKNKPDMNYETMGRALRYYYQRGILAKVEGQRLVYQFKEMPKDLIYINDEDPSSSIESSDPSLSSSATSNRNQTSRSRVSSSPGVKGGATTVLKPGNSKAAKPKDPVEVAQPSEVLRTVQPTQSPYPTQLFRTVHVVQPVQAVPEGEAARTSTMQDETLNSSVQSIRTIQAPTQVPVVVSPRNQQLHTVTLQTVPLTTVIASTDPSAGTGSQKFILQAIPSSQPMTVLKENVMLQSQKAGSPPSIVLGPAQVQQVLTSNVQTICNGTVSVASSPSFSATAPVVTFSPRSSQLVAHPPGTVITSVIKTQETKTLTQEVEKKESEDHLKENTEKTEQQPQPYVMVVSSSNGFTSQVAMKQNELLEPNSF
Chain of HSF1 (Q00613 whole entry): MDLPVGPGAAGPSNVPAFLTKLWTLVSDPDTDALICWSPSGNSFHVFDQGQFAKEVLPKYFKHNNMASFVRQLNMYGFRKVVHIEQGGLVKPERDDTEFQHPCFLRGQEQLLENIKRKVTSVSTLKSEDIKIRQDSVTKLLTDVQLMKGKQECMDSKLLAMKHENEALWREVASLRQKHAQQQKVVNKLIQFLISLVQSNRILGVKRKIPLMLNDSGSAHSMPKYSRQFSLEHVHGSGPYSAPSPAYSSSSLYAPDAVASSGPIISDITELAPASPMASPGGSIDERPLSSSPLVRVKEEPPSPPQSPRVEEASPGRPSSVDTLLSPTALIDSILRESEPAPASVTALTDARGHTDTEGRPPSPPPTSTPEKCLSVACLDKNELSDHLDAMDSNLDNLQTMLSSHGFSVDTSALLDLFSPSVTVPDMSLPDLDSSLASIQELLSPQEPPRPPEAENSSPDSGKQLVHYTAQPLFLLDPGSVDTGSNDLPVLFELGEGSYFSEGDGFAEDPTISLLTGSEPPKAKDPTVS
Chain of ETV5 (P41161 whole entry): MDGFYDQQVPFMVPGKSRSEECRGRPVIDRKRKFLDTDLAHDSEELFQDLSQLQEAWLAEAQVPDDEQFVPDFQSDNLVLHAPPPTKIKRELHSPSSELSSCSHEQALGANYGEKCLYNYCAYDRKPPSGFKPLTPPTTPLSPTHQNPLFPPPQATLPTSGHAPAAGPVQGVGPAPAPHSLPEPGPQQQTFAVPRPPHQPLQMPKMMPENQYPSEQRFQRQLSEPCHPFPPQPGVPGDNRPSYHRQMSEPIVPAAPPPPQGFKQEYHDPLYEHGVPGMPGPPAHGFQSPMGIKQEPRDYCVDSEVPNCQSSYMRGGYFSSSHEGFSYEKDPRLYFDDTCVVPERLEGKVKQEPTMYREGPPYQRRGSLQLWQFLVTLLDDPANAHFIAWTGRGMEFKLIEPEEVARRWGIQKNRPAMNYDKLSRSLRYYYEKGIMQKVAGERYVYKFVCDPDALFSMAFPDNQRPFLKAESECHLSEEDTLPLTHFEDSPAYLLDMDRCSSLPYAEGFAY

For AATAAC, the binding signal (FLI1) was 1.31 fold enrichment (6-mer frequency, TF over GST control), the binding signal (ELK1) was 1.33 fold enrichment (6-mer frequency, TF over GST control) and the binding signal (GABPA) was 1.3 fold enrichment (6-mer frequency, TF over GST control). For the same sequence, the binding signal (ERG) was 1.27 fold enrichment (6-mer frequency, TF over GST control), the binding signal (ELF1) was 1.23 fold enrichment (6-mer frequency, TF over GST control) and the binding signal (EHF) was 1.26 fold enrichment (6-mer frequency, TF over GST control). For the same sequence, the binding signal (SPI1) was 1.18 fold enrichment (6-mer frequency, TF over GST control), the binding signal (SPIB) was 1.37 fold enrichment (6-mer frequency, TF over GST control) and the binding signal (ELK3) was 1.33 fold enrichment (6-mer frequency, TF over GST control). The binding signal (FEV) was 1.25 fold enrichment (6-mer frequency, TF over GST control), the binding signal (ETV5) was 1.3 fold enrichment (6-mer frequency, TF over GST control) and the binding signal (HSF1) was 1.27 fold enrichment (6-mer frequency, TF over GST control). For the same sequence, the binding signal (SPIC) was 1.42 fold enrichment (6-mer frequency, TF over GST control), the binding signal (ELF4) was 1.32 fold enrichment (6-mer frequency, TF over GST control) and the binding signal (ELK4) was 1.13 fold enrichment (6-mer frequency, TF over GST control). The binding signal (ETV2) was 1.31 fold enrichment (6-mer frequency, TF over GST control), the binding signal (ELF3) was 1.25 fold enrichment (6-mer frequency, TF over GST control) and the binding signal (CRX) was 1.32 fold enrichment (6-mer frequency, TF over GST control). The binding signal (ETV1) was 1.15 fold enrichment (6-mer frequency, TF over GST control).
